Data on 35 compounds can be found in ChEMBL document CHEMBL3433997, “St. Jude Leishmania screening dataset” (2016).

Several values for one entry are separate records, joined by “and”; a condition that tells them apart may be missing. Equal values may be shown once.

What all share (type): functional
Experiment [1] deals with Solute carrier family 2, facilitated glucose transporter member 1 (Homo sapiens) (UniProt P11166). The experiment can be described thus: ST_JUDE_LEISH: Cytotoxicity at 2uM final concentration against transgenic Leishmania Mexicana promastigotes LmGLUT1 that are glucose transport deficient and complemented with the human glucose transporter GLUT1. Activity is measured by DNA content using SYBR green in vitro.
Chain of Solute carrier family 2, facilitated glucose transporter member 1 (Homo sapiens) (P11166 whole entry): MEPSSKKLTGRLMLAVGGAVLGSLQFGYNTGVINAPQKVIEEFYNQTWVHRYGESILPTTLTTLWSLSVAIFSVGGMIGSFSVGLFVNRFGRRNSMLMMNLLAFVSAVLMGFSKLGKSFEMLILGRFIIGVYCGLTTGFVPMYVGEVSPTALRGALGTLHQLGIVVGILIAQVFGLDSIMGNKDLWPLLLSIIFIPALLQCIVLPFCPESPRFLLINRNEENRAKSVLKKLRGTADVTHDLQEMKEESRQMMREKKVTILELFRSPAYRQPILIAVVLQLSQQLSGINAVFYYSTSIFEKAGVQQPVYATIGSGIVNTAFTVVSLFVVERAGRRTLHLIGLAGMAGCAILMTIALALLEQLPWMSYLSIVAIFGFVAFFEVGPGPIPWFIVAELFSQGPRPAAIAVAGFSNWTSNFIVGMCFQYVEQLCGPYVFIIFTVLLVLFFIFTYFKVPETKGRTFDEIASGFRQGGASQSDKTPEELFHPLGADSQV

Experiment [2] addresses Hexose transporter 1 (Plasmodium falciparum) (UniProt O97467). The experiment can be described thus: ST_JUDE_LEISH: Cytotoxicity at 2uM final concentration against transgenic Leishmania Mexicana promastigotes LmPfHT that are glucose transport deficient and complemented with the Plasmodium falciparum hexose transporter. Activity is measured by DNA content using SYBR green in vitro.

For experiment [3], the target named is Glucose transporter (Leishmania mexicana) (UniProt O61059). Description: ST_JUDE_LEISH: Cytotoxicity at 2uM final concentration against transgenic Leishmania Mexicana promastigotes LmGT2 that are glucose transport deficient and complemented with the L. Mexicana glucose transporter 2. Activity is measured by DNA content using SYBR green in vitro.

Turning to `CC1CN(Cc2cccc(C#N)c2)CCN1c1ccc(NC(=O)c2cccs2)cc1` (stereo not given), the results for the inhibition in experiment [1], in experiment [2] and in experiment [3] were 6.93%, 7.96% and 4.53%, respectively.

As to `CCC(CCON1C(N)=NC(N)=NC1(C)C)c1ccc(Cl)cc1` (stereo not given), the inhibition was determined as 4.18% in experiment [1], 1.03% in experiment [2] and 2.41% in experiment [3].

For `CCN1CCC(N(Cc2ccc(-c3ccc(C(F)(F)F)cc3)cc2)C(=O)Cn2nc(C)c(=O)cc2SCc2ccc(F)cc2)CC1`, the inhibition in experiment [1] turned out to be 0.5%; in experiment [2], 0.04%; in experiment [3], 0.46%.

`Nc1ncc(-c2ccsc2)c2ccc(-c3cnc[nH]3)cc12`: the inhibition is 1.46% in experiment [1], 0.14% in experiment [2] and -0.37% in experiment [3].

For the compound `CN1CCCC1CCNCc1ccc(-c2ccc(CNCCc3ccccc3)cn2)cc1` (stereo not given), the inhibition in experiment [1] is 1.95%; in experiment [2], 2.41%; in experiment [3], 4.27%.

In the case of `CN(C(=O)c1snnc1-c1ccccc1)C1CCN(CCCCCNC(=O)/C=C/c2ccc(Cl)c(Cl)c2)CC1`, the figures for the inhibition in experiment [1], in experiment [2] and in experiment [3] were 3.47%, 0.39% and 3.46%, respectively.

With `Cc1cc(=O)c(-c2ccc(Oc3cccc(C(F)(F)F)c3)cc2)c(C)[nH]1`, the inhibition in experiment [1] was 0.14% and -4.84%; in experiment [2] it was 2% and 2.11%; in experiment [3] it was 1.32% and -2.73%.

Consider `CN(C)CCNc1ncnc2c1[nH]c1ccc(Br)cc12`, for which the inhibition was 1.62% in experiment [1], 4.67% in experiment [2] and 1.38% in experiment [3].

On to `Clc1ccc(CCNCCCCCCNCCc2ccc3c(c2)OCO3)cc1`, for which the inhibition in experiment [1] came out at 8.05%; in experiment [2], 8.53%; in experiment [3], 7.21%.

As to `NCCNC(=O)c1ccc(-c2cnc3[nH]cc(-c4ccc(C(N)=O)cc4)c3c2)cc1`, the results for the inhibition in experiment [1], in experiment [2] and in experiment [3] were 3.65%, 2.58% and 2.98%, respectively.

As to `O=S(=O)(NCCN1CCCC1)c1ccc(-c2cccc(CNCCc3cccs3)c2)s1`, the figures for the inhibition in experiment [1], in experiment [2] and in experiment [3] were 0.02%, 2.28% and 3.42%, respectively.

On to `COc1cc(C2=NN(S(=O)(=O)c3c(Cl)cc(Cl)cc3Cl)CCCC2)ccc1Cl`, for which the inhibition was determined as 2.1% in experiment [1], 2.71% in experiment [2] and 4.36% in experiment [3].

`COc1cc2/c(=N/c3ccc(Br)cc3F)nc[nH]c2cc1OCC1CCN(C)CC1`: the inhibition is -0.8% in experiment [1], 2.56% in experiment [2] and 0.95% in experiment [3].

As to `CCn1ncc(Cl)c1CN(C)S(=O)(=O)c1ccc2ccccc2c1`, the inhibition amounted to 5.72% in experiment [1], 6.41% in experiment [2] and 6.31% in experiment [3].

In the case of `Cc1cc(Cl)c(S(=O)(=O)N2CCc3ccccc32)cc1OCC(=O)NC1CCCCC1`, the inhibition in experiment [1] was found to be 2.33%; in experiment [2] it was 1.17%; in experiment [3] it was 2.14%.

Consider `Cn1cncc1C(=O)Nc1ccc(-c2cccc(-c3nc4cc(F)ccc4[nH]3)c2)cc1`, for which the inhibition amounted to 3.54% in experiment [1], 3.21% in experiment [2] and 4.7% in experiment [3].

With `O=C(c1cc(-c2cccs2)n[nH]1)N1CCN(S(=O)(=O)c2ccc(Cl)s2)CC1`, the inhibition in experiment [1] is 3.98%; in experiment [2], 1.77%; in experiment [3] it was 2.9%.

In the case of `O=c1cc(NCCCNC2CCc3ccc(Cl)cc32)[nH]c2ccccc12` (stereo not given), the results for the inhibition in experiment [1], in experiment [2] and in experiment [3] were -2.61%, -0.73% and 1.83%, respectively.

`CCc1nc2ccc(C(=O)OC)nc2n1Cc1ccc2oc(-c3ccccc3N)c(Br)c2c1`: the inhibition came out at 2.91% in experiment [1], 2.33% in experiment [2] and 1.6% in experiment [3].

As for `CCCCOc1cc2c(cc1OCC)C(C=Cc1ccc(Cl)cc1Cl)=NCC2`, the inhibition in experiment [1] stood at 15.5%; in experiment [2], 27.9%; in experiment [3] it was 10.2%.

For the compound `COc1cc2nc(N[C@@H](CO)c3ccccc3)nc(NCc3ccccc3)c2cc1OC`, the results for the inhibition in experiment [1], in experiment [2] and in experiment [3] were 1.12%, 2.17% and 1.61%, respectively.

In the case of `CCN(CCO)CCCC(C)Nc1ccnc2cc(Cl)ccc12` (stereo not given), the inhibition in experiment [1] was 7%; in experiment [2] it was 7.44%; in experiment [3] it was 6.05%.

As for `COc1cccc(Nc2c(C(N)=O)cnc3ccc(-c4ccccc4)cc23)c1`, the inhibition in experiment [1] is 0.37%; in experiment [2] it was 0.94%; in experiment [3], 1.58%.

As to `COc1ccc(CNCc2ccc(F)cc2)cc1-c1ccc(S(=O)(=O)NCCN2CCCC2)s1`, the inhibition in experiment [1] turned out to be 2.3%; in experiment [2], 3.11%; in experiment [3], 5.96%.

Turning to `COc1ccc(Cc2nc3c(n2C(C)=O)SC(c2ccc(Cl)c(Cl)c2)=NN3C(C)=O)cc1`, the inhibition was 0.08% in experiment [1], 5.48% in experiment [2] and 5.39% in experiment [3].

With `Cc1nc(N2CCC(C)CC2)c2c3c(sc2n1)CCCC3`, the inhibition is 2.21% in experiment [1], 2.09% in experiment [2] and 0.47% in experiment [3].

For `CO/C(=C\C=C\c1cc2cc(Cl)c(Cl)cc2[nH]1)C(=O)NCC(C)(C)CN(C)C`, the inhibition was -1.89% in experiment [1], 2.21% in experiment [2] and 1.65% in experiment [3].

With `COc1ccc2ccc(F)c(CCN3CCC(NCc4cc5c(cn4)OCCO5)CC3)c2n1`, the values for the inhibition in experiment [1], in experiment [2] and in experiment [3] were 8.37%, 14% and 22.4%, respectively.

In the case of `Cc1ccc(NC(=O)c2cc(Br)cc(N3CCCN(C)CC3)c2)cc1F`, the figures for the inhibition in experiment [1], in experiment [2] and in experiment [3] were -0.54%, 0.36% and -1.29%, respectively.

In the case of `CCCCCCCN1CCC(NC(=O)Nc2ccnc3ccc(OC)cc23)C(C(=O)OCC)C1` (stereo not given), the figures for the inhibition in experiment [1], in experiment [2] and in experiment [3] were -2.21%, 0% and -2.59%, respectively.

As for `CC(C)c1ccc(CN2CCC(CNC(=O)c3cc(-c4cccc(Cl)c4)cs3)C2)cc1` (stereo not given), the inhibition in experiment [1] was 1.24%; in experiment [2] it was 3.19%; in experiment [3] it was -0.24%.

For the compound `COc1cccc(CNC[C@@H](O)[C@H](Cc2ccccc2)NC(=O)c2cc(N3CCCC3=O)c3[nH]cc(C(C)C)c3c2)c1`, the inhibition was 1.26% in experiment [1], 2.02% in experiment [2] and 2.36% in experiment [3].

Consider `O=C(Nc1ccc(C(=O)OCC2CCCN3CCCCC23)cc1)c1ccc([N+](=O)[O-])cc1` (stereo not given), for which the inhibition was -1.57% in experiment [1], 0.57% in experiment [2] and 0.99% in experiment [3].

In the case of `CC(C)N1CCN(CCCNc2c3ccccc3nc3ccccc23)CC1`, the inhibition in experiment [1] amounted to 40.1%; in experiment [2], 58%; in experiment [3] it was 19%.

As to `Cc1ccccc1C1CCN(C2CCC(NC(=O)c3ccc(-c4ccccc4F)o3)CC2)CC1` (stereo not given), the inhibition amounted to 3.69% in experiment [1], 2.49% in experiment [2] and 1.85% in experiment [3].
